# In PubChem BioAssay (EPA / NIEHS):
# Results filed as inconclusive are left out. Calls of active or inactive are those of the source. The calls were made as follows, unless noted: active = hit-call score of the fitted dose curve at least 0.9, where 1 is the maximum; inactive = score below 0.9.
# Experiments:
# [1] = read-out: Monocyte Chemoattractant Protein-1 (MCP1), CCL2 (gene 6347); experiment: BSK_LPS_MCP1: BioMAP Diversity Plus: LPS Assay for Monocyte Chemoattractant Protein-1 (MCP1) Biomarker Activity (AID 2283081); conditions: primary human HUVEC with PBMC; actives raise or lower the signal
# Method in brief: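 Values derive from bidirectional fitting against DMSO of ELISA-measured MCP-1 in a human primary endothelial and mononuclear cell co-culture, 24 h after chemical addition under LPS activation.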
# [2] = BSK_LPS_PGE2: BioMAP Diversity Plus: LPS Assay for Prostaglandin E2 (PGE2) Biomarker Activity (AID 2283082); conditions: primary human HUVEC with PBMC; actives raise or lower the signal;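 as to AC50: secreted prostaglandin E2 measured by ELISA in LPS-stimulated co-culture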
# Method in brief: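 LPS-activated HUVEC/PBMC co-culture; cmpd dosed, 24 h; PGE2 by ELISA; bidirectional fit vs DMSO; SRB (0.1%, TCA-fixed, 560 nm) in parallel plates for overt cytotox.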
# [3] = read-out: Macrophage colony-stimulating factor (MCSF), CSF1 (gene 1435); experiment: BSK_LPS_MCSF: BioMAP Diversity Plus: LPS Assay for Macrophage colony-stimulating factor (MCSF) Biomarker Activity (AID 2283083); conditions: primary human HUVEC with PBMC; actives raise or lower the signal
# Method in brief: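 Bidirectional fit versus DMSO of ELISA-measured M-CSF in co-cultured human umbilical vein endothelial cells and PBMC, sampled 24 h after dosing.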
# [4] = read-out: Tissue Factor, F3 (gene 2152); experiment: BSK_LPS_TissueFactor: BioMAP Diversity Plus: LPS Assay for Tissue Factor Biomarker Activity (AID 2283084); conditions: primary human HUVEC with PBMC; actives raise or lower the signal
# Method in brief: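 Read-out: CD142 ELISA, 24 h. System: LPS-driven human endothelial/PBMC co-culture. Analysis: up- or down-signal fitted against DMSO.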
# [5] = read-out: Tumor necrosis factor (Homo sapiens) (UniProt P01375); experiment: BSK_LPS_TNFa: BioMAP Diversity Plus: LPS Assay for Tumour Necrosis Factor alpha (TNFa) Biomarker Activity (AID 2283085); conditions: primary human HUVEC with PBMC; actives raise or lower the signal
# Method in brief: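 Read-out is ELISA of TNFa in primary human endothelial cell–PBMC co-cultures at 24 h after compound. Activity in either direction was fitted against DMSO.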
# [6] = read-out: Vascular cell adhesion molecule 1 (VCAM1), VCAM1 (gene 7412); experiment: BSK_LPS_VCAM1: BioMAP Diversity Plus: LPS Assay for Vascular cell adhesion molecule 1 (VCAM1) Biomarker Activity (AID 2283086); conditions: primary human HUVEC with PBMC; actives raise or lower the signal
# Method in brief: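 HUVEC + PBMC co-culture, LPS system; compound 24 h; VCAM-1 by ELISA; bidirectional fit vs DMSO control; parallel SRB (0.1%, TCA-fixed, 560 nm) for cytotoxicity.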
# CD38, CD38 (gene 952) = experiment: BSK_SAg_CD38: BioMAP Diversity Plus: SAg Assay for CD38 Biomarker Activity (AID 2283087); conditions: primary human HUVEC with PBMC; actives raise or lower the signal
# Method in brief: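 Human HUVEC plus PBMC co-culture stimulated with superantigen; CD38 measured by ELISA 24 h after chemical dosing. Fluorescence read-out, bidirectional fit against DMSO; cytotoxicity tracked in parallel by SRB and Alamar Blue.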
# CD40, CD40 (gene 958) = experiment: BSK_SAg_CD40: BioMAP Diversity Plus: SAg Assay for CD40 Biomarker Activity (AID 2283088); conditions: primary human HUVEC with PBMC; actives raise or lower the signal
# Method in brief: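 Endpoint derived by fitting increases or decreases versus DMSO controls. CD40 is detected by fluorescence ELISA in a human vascular co-culture of endothelium and PBMC at 24 h.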
# CD69, CD69 (gene 969) = experiment: BSK_SAg_CD69: BioMAP Diversity Plus: SAg Assay for CD69 Biomarker Activity (AID 2283089); conditions: primary human HUVEC with PBMC; actives raise or lower the signal
# Method in brief: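 ELISA, fluorescence read-out: CD69 on human umbilical vein endothelial cell + PBMC co-culture, 24 h post-dosing. Gain or loss of signal fitted bidirectionally against DMSO baseline.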
# [7] = read-out: Monocyte Chemoattractant Protein-1 (MCP1), CCL2 (gene 6347); experiment: BSK_SAg_MCP1: BioMAP Diversity Plus: SAg Assay for Monocyte Chemoattractant Protein-1 (MCP1) Biomarker Activity (AID 2283090); conditions: primary human HUVEC with PBMC; actives raise or lower the signal
# Method in brief: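 MCP-1 levels in the endothelial–PBMC SAg co-culture were quantified by ELISA at 24 h post-dosing; both increases and decreases versus DMSO scored. Cytotoxicity monitored by SRB total protein in parallel cultures.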
# [8] = read-out: Monokine induced gamma interferon (MIG), CXCL9 (gene 4283); experiment: BSK_SAg_MIG: BioMAP Diversity Plus: SAg Assay for Monokine induced gamma interferon (MIG) Biomarker Activity (AID 2283092); conditions: primary human HUVEC with PBMC; actives raise or lower the signal
# Method in brief: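 ELISA readout of MIG/CXCL9; primary human umbilical vein endothelial cells co-cultured with peripheral blood mononuclear cells; 24 h post-dose; gain/loss fit vs DMSO baseline.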
# [9] = BSK_SAg_PBMCCytotoxicity: PBMC Cytotoxicity Assessment in the BioMAP Diversity Plus: SAg Assay (AID 2283093); conditions: primary human HUVEC with PBMC;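 also: PBMC viability measured as Alamar Blue reduction fluorescence at 546/580 nm; fitted both ways against DMSO so a hit may be loss or gain of signal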;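 as to AC50: PBMC superantigen activated with SEB plus TSST-1 one hour after compound addition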
# Method in brief: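 Human umbilical vein endothelial cells co-cultured with PBMC; PBMC (75,000/well) pre-treated with compound 1 h, then activated with SEB and TSST-1 (20 ng/mL final each) for 90 h. Alamar Blue added 6 h, fluorescence 546/580 nm; bidirectional fit versus DMSO.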
# [10] = read-out: Interleukin-8 (IL8), CXCL8 (gene 3576); experiment: BSK_SAg_IL8: BioMAP Diversity Plus: SAg Assay for Interleukin-8 (IL8) Biomarker Activity (AID 2283094); conditions: primary human HUVEC with PBMC; actives raise or lower the signal
# Method in brief: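 ELISA read-out of IL-8 in a primary human vascular co-culture (umbilical vein endothelium plus PBMC), taken 24 h after compound addition. Values derive from bidirectional fits against DMSO negative controls.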
# [11] = BSK_SAg_SRB: Viability Assessment in the BioMAP Diversity Plus: SAg Assay (AID 2283096); conditions: primary human HUVEC with PBMC;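 also: cells read one day after compound addition; hits may be either gain or loss of signal compared with DMSO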
# Method in brief: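 Endothelial/PBMC primary human co-culture; compound 24 h; fix 10% TCA, stain 0.1% SRB, A560; protein content as cytotoxicity proxy; bidirectional curve fit, DMSO = baseline.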
# [12] = read-out: E-selectin (Homo sapiens) (UniProt P16581); experiment: BSK_SAg_Eselectin: BioMAP Diversity Plus: SAg Assay for Eselectin Biomarker Activity (AID 2283091); conditions: primary human HUVEC with PBMC; actives raise or lower the signal
# Method in brief: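 Endpoint values derive from bidirectional fitting relative to DMSO, using ELISA-measured E-selectin in a human vascular co-culture (umbilical vein endothelium plus PBMC) sampled 24 h after dosing.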
# [13] = BSK_SAg_Proliferation: Cell Proliferation Assessment in the BioMAP Diversity Plus: SAg Assay (AID 2283095); conditions: primary human HUVEC with PBMC;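 also: relative cell number as total protein by SRB absorbance in sub-confluent culture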
# Method in brief: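 Cells (endothelium plus PBMC, human primary) were dosed with chemical, cultured 96 h, fixed in 10% TCA and stained with 0.1% SRB. Absorbance at 560 nm gave relative protein, fitted bidirectionally relative to DMSO.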
# [14] = molecular target: human CYP2A6, CYP2A6 (gene 1548) (UniProt P11509); experiment: NVS_ADME_hCYP2A6: NovaScreen (NVS) CYP450-related Enzyme Activity (ADME) Assay for human CYP2A6 (AID 2283099; active = hit-call score of the fitted dose curve at least 0.9, where 1 is the maximum)
# Method in brief: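 Loss of fluorescence signal relative to acetonitrile vehicle reported CYP2A6 inhibition in a cell-free system using insect-cell-derived enzyme. Readings were taken at 0.5 h; top concentration in follow-up dose series was 20 uM.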
# [15] = molecular target: human CYP2B6, CYP2B6 (gene 1555) (UniProt P20813); experiment: NVS_ADME_hCYP2B6: NovaScreen (NVS) CYP450-related Enzyme Activity (ADME) Assay for human CYP2B6 (AID 2283101; active = hit-call score of the fitted dose curve at least 0.9, where 1 is the maximum)
# Method in brief: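 Fluorescence-based enzyme activity of recombinant human CYP2B6, measured 1 h post-dose against acetonitrile vehicle baseline. Screened at a single concentration of 10 uM in duplicate before concentration-response follow-up.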
# [16] = molecular target: human CYP19A1, CYP19A1 (gene 1588) (UniProt P11511); experiment: NVS_ADME_hCYP19A1: NovaScreen (NVS) CYP450-related Enzyme Activity (ADME) Assay for human CYP19A1 (AID 2283098; active = hit-call score of the fitted dose curve at least 0.9, where 1 is the maximum)
# Method in brief: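 Cell-free enzyme assay with recombinant protein and a specific fluorogenic substrate, read by fluorescence intensity 0.5 h after dosing. Primary screen ran in duplicate at 10 uM; actives were retested in concentration series. Loss of signal versus acetonitrile baseline.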
# Sequence of Tumor necrosis factor (Homo sapiens) (P01375 whole entry, looked up): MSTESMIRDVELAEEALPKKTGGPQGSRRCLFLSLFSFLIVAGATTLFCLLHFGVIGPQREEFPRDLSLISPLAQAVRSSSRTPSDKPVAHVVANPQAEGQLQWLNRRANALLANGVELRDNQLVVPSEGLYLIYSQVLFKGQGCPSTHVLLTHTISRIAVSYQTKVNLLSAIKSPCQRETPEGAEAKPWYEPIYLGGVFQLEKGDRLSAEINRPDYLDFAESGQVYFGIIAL
# Sequence of human CYP19A1, CYP19A1 (gene 1588) (P11511 whole entry, looked up): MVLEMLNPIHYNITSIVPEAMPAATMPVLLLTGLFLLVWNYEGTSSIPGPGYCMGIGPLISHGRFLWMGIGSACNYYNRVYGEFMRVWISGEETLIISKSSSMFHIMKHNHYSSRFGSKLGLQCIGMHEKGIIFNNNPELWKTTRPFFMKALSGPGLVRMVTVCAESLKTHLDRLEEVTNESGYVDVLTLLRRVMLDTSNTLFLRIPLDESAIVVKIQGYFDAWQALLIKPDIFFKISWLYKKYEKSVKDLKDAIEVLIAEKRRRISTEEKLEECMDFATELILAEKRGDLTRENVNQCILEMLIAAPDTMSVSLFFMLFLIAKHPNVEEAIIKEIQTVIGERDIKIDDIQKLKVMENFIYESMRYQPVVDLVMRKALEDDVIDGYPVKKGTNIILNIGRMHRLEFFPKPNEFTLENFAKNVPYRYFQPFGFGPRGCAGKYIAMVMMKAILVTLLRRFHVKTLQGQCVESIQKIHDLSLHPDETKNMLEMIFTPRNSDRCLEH
# Sequence of E-selectin (Homo sapiens) (P16581 whole entry, looked up): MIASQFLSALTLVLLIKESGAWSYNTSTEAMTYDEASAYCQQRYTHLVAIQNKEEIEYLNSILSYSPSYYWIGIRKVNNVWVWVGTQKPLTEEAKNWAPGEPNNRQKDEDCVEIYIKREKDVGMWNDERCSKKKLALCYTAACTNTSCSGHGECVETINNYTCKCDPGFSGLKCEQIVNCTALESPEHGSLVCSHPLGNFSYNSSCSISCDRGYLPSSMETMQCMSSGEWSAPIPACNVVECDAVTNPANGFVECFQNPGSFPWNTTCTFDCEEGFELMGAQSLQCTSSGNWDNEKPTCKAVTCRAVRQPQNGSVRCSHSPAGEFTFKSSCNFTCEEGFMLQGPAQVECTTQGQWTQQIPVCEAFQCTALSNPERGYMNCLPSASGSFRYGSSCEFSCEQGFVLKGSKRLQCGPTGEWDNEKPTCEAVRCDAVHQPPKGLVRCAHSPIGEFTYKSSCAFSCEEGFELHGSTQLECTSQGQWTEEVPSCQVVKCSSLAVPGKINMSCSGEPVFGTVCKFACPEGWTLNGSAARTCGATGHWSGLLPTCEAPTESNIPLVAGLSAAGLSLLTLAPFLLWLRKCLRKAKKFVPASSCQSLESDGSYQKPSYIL
# Sequence of human CYP2B6, CYP2B6 (gene 1555) (P20813 whole entry, looked up): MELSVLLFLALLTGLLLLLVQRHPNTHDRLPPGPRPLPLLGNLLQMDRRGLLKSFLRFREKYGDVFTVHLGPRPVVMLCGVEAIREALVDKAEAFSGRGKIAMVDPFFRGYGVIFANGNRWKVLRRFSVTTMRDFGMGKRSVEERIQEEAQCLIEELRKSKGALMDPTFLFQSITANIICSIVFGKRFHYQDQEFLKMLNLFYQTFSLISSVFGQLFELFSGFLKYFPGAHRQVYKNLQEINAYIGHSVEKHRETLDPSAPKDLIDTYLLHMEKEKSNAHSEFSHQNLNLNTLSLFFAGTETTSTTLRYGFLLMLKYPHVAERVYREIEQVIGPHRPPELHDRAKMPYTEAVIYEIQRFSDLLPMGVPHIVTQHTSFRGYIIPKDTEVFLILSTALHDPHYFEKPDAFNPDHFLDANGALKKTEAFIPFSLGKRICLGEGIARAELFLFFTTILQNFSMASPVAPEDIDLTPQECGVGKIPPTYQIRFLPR
# Sequence of human CYP2A6, CYP2A6 (gene 1548) (P11509 whole entry, looked up): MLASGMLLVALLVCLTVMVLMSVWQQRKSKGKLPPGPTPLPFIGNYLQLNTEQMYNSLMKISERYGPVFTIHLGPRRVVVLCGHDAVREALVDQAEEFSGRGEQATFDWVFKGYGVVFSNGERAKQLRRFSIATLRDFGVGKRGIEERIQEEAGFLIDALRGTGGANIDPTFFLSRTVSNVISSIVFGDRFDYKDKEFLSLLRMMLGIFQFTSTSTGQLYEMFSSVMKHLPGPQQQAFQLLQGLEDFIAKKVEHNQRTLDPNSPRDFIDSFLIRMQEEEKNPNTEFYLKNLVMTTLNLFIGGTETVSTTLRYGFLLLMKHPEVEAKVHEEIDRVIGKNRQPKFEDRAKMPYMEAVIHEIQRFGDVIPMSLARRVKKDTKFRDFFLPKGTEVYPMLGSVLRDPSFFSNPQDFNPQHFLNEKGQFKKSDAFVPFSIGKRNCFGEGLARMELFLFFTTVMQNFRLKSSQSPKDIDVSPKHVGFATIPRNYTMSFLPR
smiles,measurement,setting,value
CCCCC(CC)COP(=O)(OCC(CC)CCCC)OCC(CC)CCCC (stereo not drawn),outcome,[1],inactive
same,outcome,[2],inactive
same,outcome,[3],inactive
same,outcome,[4],inactive
same,AC50,[5],5.46 µM (active)
same,outcome,[6],inactive
same,outcome,"CD38, CD38 (gene 952)",inactive
same,outcome,"CD40, CD40 (gene 958)",inactive
same,outcome,"CD69, CD69 (gene 969)",inactive
same,outcome,[7],inactive
same,outcome,[8],inactive
same,AC50,[9],0.197 µM (active)
same,outcome,[10],inactive
same,AC50,[11],5.38 µM (active)
S=c1[nH]c2ccccc2s1,outcome,[1],inactive
same,AC50,[2],12.9 µM (active)
same,outcome,[3],inactive
same,AC50,[4],2.23 µM (active)
same,outcome,[5],inactive
same,outcome,[6],inactive
same,outcome,"CD38, CD38 (gene 952)",inactive
same,outcome,"CD69, CD69 (gene 969)",inactive
same,outcome,[7],inactive
same,outcome,[12],inactive
same,outcome,[8],inactive
same,outcome,[9],inactive
same,outcome,[10],inactive
same,outcome,[13],inactive
same,outcome,[11],inactive
same,AC50,[14],4.85 µM (active)
same,AC50,[15],1.28 µM (active)
Cc1ccc(C(C)(C)C)c(O)c1,outcome,[1],inactive
same,AC50,[2],3.09 µM (active)
same,outcome,[3],inactive
same,outcome,[4],inactive
same,outcome,[5],inactive
same,outcome,[6],inactive
same,outcome,"CD38, CD38 (gene 952)",inactive
same,outcome,"CD40, CD40 (gene 958)",inactive
same,outcome,"CD69, CD69 (gene 969)",inactive
same,outcome,[7],inactive
same,outcome,[8],inactive
same,outcome,[9],inactive
same,outcome,[10],inactive
same,outcome,[11],inactive
COC(=O)CCC(=O)OC,outcome,[1],inactive
same,outcome,[2],inactive
same,outcome,[3],inactive
same,outcome,[4],inactive
same,outcome,[5],inactive
same,outcome,[6],inactive
same,outcome,"CD38, CD38 (gene 952)",inactive
same,outcome,"CD40, CD40 (gene 958)",inactive
same,outcome,"CD69, CD69 (gene 969)",inactive
same,outcome,[7],inactive
same,outcome,[8],inactive
same,outcome,[9],inactive
same,outcome,[10],inactive
same,outcome,[11],inactive
Cc1cc(SC2=C(O)C[C@@](CCc3ccc(N)cc3)(C(C)C)OC2=O)c(C(C)(C)C)cc1CO,outcome,[1],inactive
same,outcome,[2],inactive
same,outcome,[3],inactive
same,outcome,[4],inactive
same,AC50,[5],20 µM (active)
same,outcome,[6],inactive
same,outcome,"CD38, CD38 (gene 952)",inactive
same,outcome,"CD40, CD40 (gene 958)",inactive
same,outcome,"CD69, CD69 (gene 969)",inactive
same,outcome,[7],inactive
same,outcome,[8],inactive
same,outcome,[9],inactive
same,outcome,[10],inactive
same,outcome,[13],inactive
same,outcome,[11],inactive
same,outcome,[16],inactive
Cc1cc(Cc2ccc(N)c(C)c2)ccc1N,outcome,[1],inactive
same,outcome,[2],inactive
same,outcome,[4],inactive
same,outcome,[5],inactive
same,outcome,[6],inactive
same,outcome,"CD38, CD38 (gene 952)",inactive
same,outcome,"CD40, CD40 (gene 958)",inactive
same,outcome,"CD69, CD69 (gene 969)",inactive
same,outcome,[7],inactive
same,outcome,[8],inactive
same,outcome,[9],inactive
same,outcome,[10],inactive
same,outcome,[11],inactive
